The nature of test [1]: CCTE_Harrill_HTTr_Viability_DMEM_6hr: (Pilot) CCTE's 6-hour Cell Viability Assessment for the High-Throughput Transcriptomics (HTTr) Platform, in MCF-7 cells cultured in DMEM + 10% fetal bovine serum, Harrill Lab (AID 2283973). An outline of the steps: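 Propidium iodide uptake imaged by high-content analysis after six hours of chemical treatment in an eight-concentration series. Cells: MCF-7 grown in DMEM with 10% fetal bovine serum; DMSO as baseline.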

The nature of test [2]: CCTE_Harrill_HTTr_Viability_DMEM_12hr: (Pilot) CCTE's 12-hour Cell Viability Assessment for the High-Throughput Transcriptomics (HTTr) Platform, in MCF-7 cells cultured in DMEM + 10% fetal bovine serum, Harrill Lab (AID 2283974). An outline of the steps:
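Propidium iodide dye exclusion imaged by high-content microscopy after 12 h chemical exposure (eight concentrations) of MCF-7 cells grown in DMEM plus 10% FBS; values fitted in both directions relative to DMSO.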

Test [3] is described as follows: CCTE_Harrill_HTTr_Viability_DMEM_24hr: (Pilot) CCTE's 24-hour Cell Viability Assessment for the High-Throughput Transcriptomics (HTTr) Platform, in MCF-7 cells cultured in DMEM + 10% fetal bovine serum, Harrill Lab (AID 2283975). An outline of the steps:
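Pilot study: propidium iodide dye exclusion, imaged by high content microscopy, after 24 h compound exposure (eight concentrations) in MCF-7 cultured in DMEM + 10% fetal bovine serum; DMSO served as negative control and baseline.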

Test [4] can be described thus: CCTE_Harrill_HTTr_Viability_PRF_DMEM_6hr: (Pilot) CCTE's 6-hour Cell Viability Assessment for the High-Throughput Transcriptomics (HTTr) Platform, in MCF-7 cells cultured phenol red-free DMEM + 10% charcoal-stripped fetal bovine serum, Harrill Lab (AID 2283976). An outline of the steps:
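Membrane integrity by high-content imaging of propidium iodide uptake, six hours after dosing with eight concentrations. Cells: MCF-7 grown in phenol red-free DMEM plus 10% charcoal-stripped serum; DMSO serves as baseline for bidirectional fits.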

A short description of test [5]: CCTE_Harrill_HTTr_Viability_PRF_DMEM_12hr: (Pilot) CCTE's 12-hour Cell Viability Assessment for the High-Throughput Transcriptomics (HTTr) Platform, in MCF-7 cells cultured in phenol red-free DMEM + 10% charcoal-stripped fetal bovine serum, Harrill Lab (AID 2283977). An outline of the steps: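 Membrane integrity was scored via propidium iodide dye exclusion imaging, fitted in both directions relative to DMSO. Compounds ran as eight-point dilutions for 12 hours on MCF-7 grown in phenol red-free DMEM plus 10% charcoal-stripped serum.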

Test [6] can be described thus: CCTE_Harrill_HTTr_Viability_PRF_DMEM_24hr: (Pilot) CCTE's 24-hour Cell Viability Assessment for the High-Throughput Transcriptomics (HTTr) Platform, in MCF-7 cells cultured in phenol red-free DMEM + 10% charcoal-stripped fetal bovine serum, Harrill Lab (AID 2283980). An outline of the steps:
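Propidium iodide exclusion imaged at 24 h after dosing scores viability; cells were MCF-7 grown in phenol red-free DMEM plus 10% charcoal-stripped serum, tested in eight concentrations, fitted in both directions against DMSO.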

Test [7] is described as follows: CCTE_Harrill_HTTr_Apoptosis_DMEM_6hr: (Pilot) CCTE's 6-hour Apoptosis Assessment for the High-Throughput Transcriptomics (HTTr) Platform, in MCF-7 cells cultured in DMEM + 10% fetal bovine serum, Harrill Lab (AID 2283981). The gist of the method: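 MCF-7 cells grown in DMEM + 10% FBS were exposed for 6 hours to an eight-point dilution series. CellEvent Caspase 3/7 Green signal was imaged; activity fitted bidirectionally against DMSO.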

Test [8] concerns the target Retinoic acid receptor RXR-alpha (Homo sapiens) (UniProt P19793). The test is described as follows: TOX21_TR_RXR_BLA_Antagonist_Followup_ratio: Tox21 Thyroid Hormone Receptor beta Retinoid X Receptor alpha (RXRa) Antagonism Beta-lactamase (BLA) Follow-Up Assay, Ratio (AID 2283972; active = hit-call score of the fitted dose curve at least 0.9, where 1 is the maximum). The source says:
GeneBLAzer RXRa-UAS-bla HEK293T assay (RXRa-bla) (ThermoFisherScientific Catalog No. K1697) was run in qHTS 1536 well format as a secondary assay for specificity of response in the TOX21_TR_GH3_LUC_Agonist assay.TOX21_TR_RXR_BLA_Antagonist_Followup_ratio is an assay readout measuring reporter gene via receptor activity and designed using inducible reporter (beta lactamase induction) detected with GAL4 b-lactamase reporter gene. The signal is derived from the ratio of cleaved (ch2) to uncleaved (ch1) reporter gene substrate used as the measure of target activity.Data from the assay component TOX21_TR_RXR_BLA_Antagonist_Followup_ratio was analyzed into 1 assay endpoint. This assay endpoint, TOX21_TR_RXR_BLA_Antagonist_Followup_ratio, was analyzed in the positive analysis fitting direction relative to DMSO as the negative control and baseline of activity. Using a type of inducible reporter, loss-of-signal activity can be used to understand changes in the reporter gene as they relate to the gene RXRA. Furthermore, this assay endpoint can be referred to as a primary readout, because this assay has produced multiple assay endpoints and this ratio serves a reporter gene function to understand target activity. To generalize the intended target to other relatable targets, this assay endpoint is annotated to the nuclear receptor intended target family, where subfamily is non-steroidal.
Cell Media Required: Growth (90% DMEM/F-12, 10% Fetal Bovine Calf Serum, 100U/ml Penicillin, 100 ug/ml Streptomycin), Assay (10ng/mL sodium selenite, 10 ug/mL humanapo-transferrin, […] uM ethanolamine, 10 ug/mL insulin, 500 ug/mL bovine serum albumin (BSA))Assay Protocol: RXRa-bla cells were seeded at 2,500/well in 6 uL of the assay medium containing phenol red-free DMEM with 2% charcoal-stripped FBS in 1,536-well black-wall/clear-bottom plates (Greiner Bio-One North America) usinga Multidrop Combi dispenser. […] After 2-h incubation at room temperature, the fluorescence intensity was measured using an Envision plate reader (Perkin Elmer). Data were expressed as the ratio of 460:530 nm.

The nature of test [9]: TOX21_TR_RXR_BLA_Antagonist_Followup_viability: Viability Assessment in the Tox21 Thyroid Hormone Receptor beta Retinoid X Receptor alpha (RXRa) Antagonism Beta-lactamase (BLA) Follow-Up Assay (AID 2283979; active = hit-call score of the fitted dose curve at least 0.9, where 1 is the maximum). The gist of the method:
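RXRa-UAS-bla HEK293T cells seeded 2,500/well in phenol red-free DMEM with 2% charcoal-stripped FBS, attached 5 h, then exposed to compounds at 11 concentrations in triplicate for 16 h at 37C/5% CO2. Viability read by CellTiter-Glo ATP luminescence; bidirectional fit versus DMSO.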

Test [10] can be described thus: TOX21_TR_RXR_BLA_Agonist_Followup_viability: Viability Assessment in the Tox21 Thyroid Hormone Receptor beta Retinoid X Receptor alpha (RXRa) Agonism Beta-lactamase (BLA) Follow-Up Assay (AID 2283970; active = hit-call score of the fitted dose curve at least 0.9, where 1 is the maximum). From the text: GeneBLAzer RXRa-UAS-bla HEK293T assay (RXRa-bla) (ThermoFisherScientific Catalog No. K1697) was run in qHTS 1536 well format as a secondary assay for specificity of response in the TOX21_TR_GH3_LUC_Agonist assay.TOX21_TR_RXR_BLA_Agonist_Followup_viability is a component of the TOX21_TR_RXR_BLA_Agonist_Followup assay. This component measures cell viability using the CellTiter-Glo Luciferase-coupled ATP quantitation.The assay component endpoint TOX21_TR_RXR_BLA_Agonist_Followup_viability was analyzed with bidirectional fitting relation to DMSO as the negative control and baseline of activity. Using a type of viability reporter, loss-of-signal activity can be used to understand changes in viability. […]
Cell Media Required: Growth (90% DMEM/F-12, 10% Fetal Bovine Calf Serum, 100U/ml Penicillin, 100 ug/ml Streptomycin), Assay (10ng/mL sodium selenite, 10 ug/mL humanapo-transferrin, 10 uM ethanolamine, 10 ug/mL insulin, 500 ug/mL bovine serum albumin (BSA))Assay Protocol: RXRa-bla cells were seeded at 2,500/well in 6 uL of the assay medium containing phenol red-free DMEM with 2% charcoal-stripped FBS in 1,536-well black-wall/clear-bottom plates (Greiner Bio-One North America) usinga Multidrop Combi dispenser. […] After 2-h incubation at room temperature, the fluorescence intensity was measured using an Envision plate reader (Perkin Elmer). Data were expressed as the ratio of 460:530 nm.

In PubChem BioAssay (EPA / NIEHS) one finds outcome and AC50 data, which are given here for six compounds.

Molecules are shown by their SMILES. Inconclusive results are not listed. Calls of active or inactive are those of the source. The calls were made as follows, unless noted: active = hit-call score of the fitted dose curve at least 0.9, where 1 is the maximum; inactive = score below 0.9.

Chain of Retinoic acid receptor RXR-alpha (Homo sapiens) (P19793 whole entry, looked up, the tested form may be a part): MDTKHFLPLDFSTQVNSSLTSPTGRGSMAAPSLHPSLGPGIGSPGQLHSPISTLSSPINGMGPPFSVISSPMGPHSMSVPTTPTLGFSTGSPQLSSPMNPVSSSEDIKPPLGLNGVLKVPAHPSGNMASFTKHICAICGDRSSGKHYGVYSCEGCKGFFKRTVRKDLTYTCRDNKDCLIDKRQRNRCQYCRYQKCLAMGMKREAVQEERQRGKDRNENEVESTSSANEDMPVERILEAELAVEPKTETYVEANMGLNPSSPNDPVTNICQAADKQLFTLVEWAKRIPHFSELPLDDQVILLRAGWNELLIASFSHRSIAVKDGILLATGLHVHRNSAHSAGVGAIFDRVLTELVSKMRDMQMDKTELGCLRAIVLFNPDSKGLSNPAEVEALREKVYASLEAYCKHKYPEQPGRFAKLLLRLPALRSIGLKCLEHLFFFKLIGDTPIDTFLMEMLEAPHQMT

For the compound `CC(C1CC1)C(O)(Cn1cncn1)c1ccc(Cl)cc1` (stereo not given), the outcome in [1], in [2], in test [3], in test [4], in test [5] and in test [6] was inactive. In addition, the outcome in [7] was inactive.
Regarding `CCNc1nc(Cl)nc(NC(C)(C)C#N)n1`, the result in test [1], in test [2], in [3], in [4], in test [5] and in [6] was inactive. In test [7], the result was inactive.
Take `C=C(C)[C@H]1Cc2c(ccc3c2O[C@@H]2COc4cc(OC)c(OC)cc4[C@@H]2C3=O)O1`: the result in test [8], in [1], in test [2], in test [4], in test [5] and in [9] was inactive. Besides, in [7], the result was inactive. Besides, the AC50 in [3] was 31.1 nM (active); in [6], 24.6 nM (active).
As for `C[N+]1(C)CCCCC1`, in test [10], the outcome was inactive.
`CON=C(C(=O)OC)c1ccccc1CON=C(C)c1cccc(C(F)(F)F)c1`: the outcome in [8], in [1], in test [2], in test [3], in test [4] and in test [5] was inactive. The outcome in test [9], in [6] and in test [7] was inactive.
Take `CSC1=N[C@@](C)(c2ccccc2)C(=O)N1Nc1ccccc1`: the result in [8] and in test [9] was inactive.
